Source: PubChem BioAssay (Tox21)
Records with an inconclusive call do not appear. Entries that show only a call come without a potency. Active and inactive are the calls of the source. Unless noted, calls follow the shape of the dose curve; as a rule, active = well fitted curve in the direction sought with a large enough effect in the repeat runs; inconclusive = weak or mixed curves; inactive = no such curve, though single readings can be large; an effect the other way counts as inactive or inconclusive.

Experiments:
[1] = A CellTox Green Cytotoxicity Assay to monitor cytotoxicity in HepG2 cells - 8 hour (AID 1224890); also: nearly all actives have a fitted effect of over 45% in size
In short: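 HepG2 cells were seeded together with the CellTox Green dye at 600 cells/well, left 5 h at 37 C/5% CO2, then given compounds in DMSO. Fluorescence from dye bound to dead-cell DNA was read repeatedly over 40 h of treatment at 37 C.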

[2] = qHTS assay to identify small molecule antagonists of the estrogen receptor alpha (ER-alpha) signaling pathway using the BG1 cell line in the presence of 0.1 nM 17-beta-estradiol - cell viability counter screen (AID 1259241); also: nearly all actives have a fitted effect of over 40% in size
In short: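 Estradiol-stimulated (0.1 nM) VM7Luc4E2 cells exposed to compounds 22 hr; viability measured by fluorescence of cleaved CellTiter-Fluor substrate after 30 min.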

[3] = qHTS assay to identify small molecule antagonists of the androgen receptor (AR) signaling pathway using the MDA cell line in the presence of 0.5 nM R1881 - cell viability counter screen (AID 1259242); also: nearly all actives have a fitted effect of over 45% in size
In short: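 MDA-kb2 cells (human breast carcinoma, stably carrying MMTV-luciferase reporter) were exposed to compounds with 0.5 nM R1881 (final) for 16 hr at 37C, 0% CO2; viability then read as live-cell protease fluorescence (CellTiter-Fluor, 30 min) in the same wells.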

[4] = molecular target: Estrogen receptor (Homo sapiens) (UniProt P03372); assay: qHTS assay to identify small molecule antagonists of the estrogen receptor alpha (ER-alpha) signaling pathway using the BG1 cell line in the presence of 0.1 nM 17-beta-estradiol (AID 1259244); also: nearly all actives have a fitted effect of over 50% in size; also: potency is read from the fitted curve at half-maximal effect
Estrogen receptor (Homo sapiens), sequence (P03372 whole entry, looked up): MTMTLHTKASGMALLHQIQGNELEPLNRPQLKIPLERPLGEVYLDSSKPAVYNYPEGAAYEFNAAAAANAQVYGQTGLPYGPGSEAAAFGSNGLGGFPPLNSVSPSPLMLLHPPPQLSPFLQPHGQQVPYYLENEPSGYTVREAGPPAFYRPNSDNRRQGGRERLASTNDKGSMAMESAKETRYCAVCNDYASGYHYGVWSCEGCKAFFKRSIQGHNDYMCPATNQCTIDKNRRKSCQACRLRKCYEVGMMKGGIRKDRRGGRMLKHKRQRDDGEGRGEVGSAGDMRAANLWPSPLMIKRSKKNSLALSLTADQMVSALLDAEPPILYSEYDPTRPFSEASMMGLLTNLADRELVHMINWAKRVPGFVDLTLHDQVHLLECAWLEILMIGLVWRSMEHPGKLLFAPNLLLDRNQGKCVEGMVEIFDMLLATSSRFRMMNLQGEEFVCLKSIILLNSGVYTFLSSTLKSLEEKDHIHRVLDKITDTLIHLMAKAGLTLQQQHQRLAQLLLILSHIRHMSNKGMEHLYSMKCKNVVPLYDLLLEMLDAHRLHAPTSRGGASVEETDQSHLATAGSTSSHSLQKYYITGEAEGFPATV
In short: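 VM7Luc4E2 cells (endogenous full-length ER-alpha, stable 4xERE-luciferase) were grown 5 days in phenol red-free medium with charcoal-stripped FBS, then exposed 22 h at 37C to compounds plus 0.1 nM (final) 17beta-estradiol; ONE-Glo luminescence read-out.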

[5] = qHTS assay to identify small molecule HDAC inhibitors (AID 1259364); also: nearly all actives have a fitted effect of over 45% in size; also: potency is read from the fitted curve at half-maximal effect
In short: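 Wild-type HCT-116 cells were plated overnight, exposed to compounds for 2 h at 37 °C, then given HDAC-Glo class I/II luminogenic reagent for 30 min at room temperature before luminescence was read.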

[6] = qHTS assay to identify small molecule HDAC inhibitors - cell viability counter screen (AID 1259365); also: series mostly up to about 92 µM; nearly all actives have a fitted effect of over 50% in size
In short: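 After overnight seeding at 1,500 cells per well, wild-type HCT-116 cultures took up compounds in DMSO for 2hr at 37 C. Viable cell content came from luminescence with CellTiter-Glo.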

[7] = qHTS assay to identify small molecule antagonists of the sonic hedgehog signaling (Shh) pathway - cell viability counter screen (AID 1259367); also: nearly all actives have a fitted effect of over 55% in size
In short: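 NIH/3T3-derived Gli1-Luc reporter cells, 2,000/well, plated 4 hr before compound addition, then stimulated with conditioned medium for 24 hr at 37C. Viability measured in the same wells by CellTiter-Fluor fluorescence, reagent added at 23 hr for 1 hr.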

[8] = qHTS assay to identify small molecule agonists of the sonic hedgehog signaling (Shh) pathway - cell viability counter screen (AID 1259366); also: nearly all actives have a fitted effect of over 50% in size
In short: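 Same-well cytotoxicity read. Gli1-Luc reporter 3T3 cells; compounds 24hr, 37C/5% CO2; CellTiter-Fluor fluorescence.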

[9] = qHTS assay to identify small molecule phospholipidosis (PLD) inducers (AID 1259344; active = well fitted curve in the direction sought with a large enough effect; an effect the other way counts as inactive or inconclusive)
In short: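 HepG2 cells, 900/well, treated with compound plus LipidTOX Red for 24 h at 37 C; amiodarone positive and DMSO negative controls. Fixed with paraformaldehyde/Hoechst, then high-content imaging scored LipidTOX pit count and integrated intensity per well and per cell.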

Row | SMILES | Potency [1] | Potency [2] | Potency [3] | Potency [4] | Potency [5] | Potency [6] | Potency [7] | Potency [8] | Potency [9]
1 | C=C/C(C)=C/C/C=C(\C)CCC=C(C)C | inactive | inactive | inactive | inactive | inactive | inactive | inactive | – | –
2 | CC=C(Cl)Cl | inactive | inactive | inactive | inactive | inactive | inactive | inactive | inactive | –
3 | CCC1(CO)COCOC1 | inactive | inactive | inactive | inactive | inactive | inactive | inactive | – | –
4 | Oc1c(I)cc(I)c2cccnc12 | inactive | inactive | inactive | – | inactive | inactive | inactive | inactive | inactive
5 | CCOC(=O)/C=C/C(=O)OCC | inactive | inactive | inactive | inactive | inactive | inactive | inactive | inactive | –
6 | CC(O)c1ccccc1 (stereo not drawn) | inactive | inactive | inactive | inactive | inactive | inactive | inactive | – | –
7 | Cc1ccccc1S | inactive | inactive | inactive | inactive | inactive | inactive | inactive | – | –
8 | CN1CCCN=C1COC(=O)C(O)(c1ccccc1)C1CCCCC1 (stereo not drawn) | inactive | inactive | inactive | inactive | inactive | inactive | inactive | inactive | –
9 | C=C(C)C(=O)OCCOCCOC(=O)C(=C)C | inactive | inactive | inactive | inactive | inactive | inactive | inactive | inactive | –
10 | CC(C)(C)CC(=O)OCC(=O)[C@@]1(O)CC[C@H]2[C@@H]3CCC4=CC(=O)C=C[C@]4(C)[C@H]3[C@@H](O)C[C@@]21C | inactive | inactive | inactive | inactive | inactive | inactive | inactive | – | –
11 | Cc1ccc(C(C)(C)O)cc1 | inactive | inactive | inactive | inactive | inactive | inactive | inactive | – | –
12 | CC(CO)CO | inactive | inactive | inactive | inactive | inactive | inactive | inactive | inactive | –
13 | CCCCN(CCCC)C(C(N)=O)c1ccc(OC)cc1 (stereo not drawn) | inactive | inactive | inactive | inactive | inactive | inactive | inactive | inactive | –
14 | C=COCC(C)C | inactive | inactive | inactive | inactive | inactive | inactive | inactive | inactive | –
15 | O=C(O)C[C@H](NC(=O)OCc1ccccc1)C(=O)O | inactive | inactive | inactive | inactive | inactive | inactive | inactive | inactive | –
16 | CCC=CC#N | inactive | inactive | inactive | inactive | 21 µM (active) | inactive | inactive | inactive | –
17 | C=C(C)CCCC(C)CCO (stereo not drawn) | inactive | inactive | inactive | inactive | inactive | inactive | inactive | inactive | –
18 | CC1(CN2CCC(n3c(=O)[nH]c4ccccc43)CC2)OCc2ccccc2-n2cccc21 (stereo not drawn) | inactive | inactive | inactive | 29.8 µM (active) | inactive | inactive | inactive | inactive | –
19 | CCCCCCCCCCC(=O)O | inactive | inactive | inactive | inactive | inactive | inactive | inactive | – | –
20 | Cc1[nH]cnc1CN1CCc2c(c3ccccc3n2C)C1=O | inactive | inactive | inactive | – | inactive | inactive | inactive | inactive | inactive
21 | CN1C(=O)c2ccccc2C1=O | inactive | inactive | inactive | – | inactive | inactive | – | inactive | inactive
22 | Cc1ccc(CO)cc1 | inactive | inactive | inactive | inactive | inactive | inactive | inactive | inactive | –
23 | O=c1[nH]ncc2ccccc12 | inactive | inactive | inactive | inactive | inactive | inactive | inactive | inactive | –
24 | COC(=O)CS | inactive | inactive | inactive | inactive | 26.3 µM (active) | inactive | inactive | inactive | –
25 | O=Cc1c2ccccc2c(Cl)c2ccccc12 | inactive | inactive | inactive | inactive | inactive | inactive | inactive | inactive | –
26 | CC(=O)[C@H]1[C@H](C#N)C[C@H]2[C@@H]3CC=C4C[C@@H](O)CC[C@]4(C)[C@H]3CC[C@@]21C | inactive | inactive | inactive | inactive | inactive | inactive | inactive | – | –
27 | O=C(CCc1ccc(O)cc1)c1c(O)cc(O)cc1O | inactive | inactive | inactive | inactive | inactive | inactive | inactive | – | –
28 | CC(=O)Nc1ccc(C)cc1C | inactive | inactive | inactive | – | inactive | inactive | inactive | inactive | –
